Reference: PubChem BioAssay AID1851 (National Center for Advancing Translational Sciences (NCATS), 2009)
“And” between values parts separate entries of the source, which are not always exact repeats. Equal values may be shown once. Screen size: about 16,000 compounds; about 4,000 (25%) were called active. Not shown: some 26% with an inconclusive outcome. Calls follow the shape of the dose curve; as a rule, active = well fitted curve in the direction sought with a large enough effect; inconclusive = small, poorly fitted or top-dose-only effect, or effect the other way; inactive = no such curve, though single readings can be large or run the other way. Only a sample is shown. Some structures have more than one record in an assay (separate samples or runs), and their calls can disagree.
% is scaled to controls: 0 for no effect and ±100 for the full control effect.

What follows are compounds tested against Cytochrome P450 2C9 (Homo sapiens) (UniProt P11712) (assay: Cytochrome panel assay with activity outcomes). Details: recombinant CYP, pro-luciferin dealkylation, luminescence, p450-cyp2c9; series mostly up to 57.1 µM; activity, negative = inhibition: at the top concentration.
Chain of Cytochrome P450 2C9 (Homo sapiens) (P11712 whole entry, looked up): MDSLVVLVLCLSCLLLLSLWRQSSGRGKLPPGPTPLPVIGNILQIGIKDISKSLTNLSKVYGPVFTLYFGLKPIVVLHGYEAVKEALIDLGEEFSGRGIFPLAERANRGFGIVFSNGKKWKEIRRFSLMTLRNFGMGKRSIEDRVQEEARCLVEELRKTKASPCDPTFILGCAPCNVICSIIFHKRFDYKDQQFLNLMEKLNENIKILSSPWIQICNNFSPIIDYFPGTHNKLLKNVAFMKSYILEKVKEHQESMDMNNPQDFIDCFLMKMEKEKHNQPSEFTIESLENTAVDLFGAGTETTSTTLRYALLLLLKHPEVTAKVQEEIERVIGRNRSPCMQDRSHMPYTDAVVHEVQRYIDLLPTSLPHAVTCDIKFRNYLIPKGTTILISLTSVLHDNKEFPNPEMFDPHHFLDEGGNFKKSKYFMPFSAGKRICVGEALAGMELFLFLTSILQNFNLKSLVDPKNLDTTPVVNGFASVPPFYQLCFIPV
Protocol: The P450 gene superfamily is involved in the metabolism and clearance of xenobiotics. This assay used various human CYP P450 isozymes to measure the dealkylation of various pro-luciferin substrates to luciferin. The luciferin is then measured by luminescence after the addition of a luciferase detection reagent. Pro-luciferin substrate concentration in the assay was equal to its KM for its CYP P450 isozyme. Inhibitors and some substrates limit the production of luciferin, and decrease measured luminescence.
NCGC Assay Protocol Summary:
1, Reagent, 2 uL, Isozyme and Pro-Luciferin
2, Library compounds, 23 nl, 40 uM to 0.24 nM dilution series
3, Controls, 23 nl, Isozyme specific inhibitor
4, Reagent, 2 uL, NADPH regeneration solution
5, Incubation time, 60 min, Isozyme specific temperature
6, Reagent, 4ul, Detection reagent
7, Incubation time, 20 min, Isozyme specific temperature
8, Detection, 1 sec, ViewLux luminescent read
The luciferase-based P450-GloTM Screening Systems were obtained from Promega (Madison, WI) for CYP 1A2 (V9770), CYP 2C9 (V9790), CYP2 C19 (V9880), CYP 2D6 (V9890), and CYP 3A4 Luciferin-PPXE (V9910) and were adapted for 1,536-well microplates and an automated protocol. The control compounds furafylline for 1A2 (F124), sulfaphenazole for CYP 2C9 (S0758), ketoconazole for CYP 2C19 (K1003), quinidine for 2D6 (Q3625), and ketoconazole for 3A4 (K1003) were purchased from Sigma Aldrich (St. Louis, MO). Recombinant P450 enzymes were obtained from baculovirus constructs expressed in insect cells (BD/Gentest).
Medium-binding white solid Kalypsys plates used. Mixtures kept on ice. 1A2: 10 nM 1A2, 100 uM Luc-ME, 100 mM KPO4; 2C9: 10 nM 2C9, 100 uM Luc-H, 25 mM KPO4; 2C19: 5 nM 2C19, 10 uM Luc-H EGE, 50 mM KPO4; 2D6: 5 nM 2D6, 30 uM Luc-ME EGE, 100 mM KPO4; 3A4: 10 nM, 25 uM Luc-PPXE. All amounts are reflected in their final concentration, working concentration is 2x.
NADPH regeneration solution: 1.3 mM NADP+, 3.3 mM glucose-6-phosphate, 3.3 mM MgCl2, 0.4 U/mL glucose-6-phosphate dehydrogenase for all isozymes, 200 mM KPO4 for 3A4. Mixture prepared at RT but kept on ice during automated run.
RT incubation in auxilliary plate hotel for 1A2, 2D6, and 3A4; 37C for 2C9 and 2C19.
Keywords: P450, CYP1A2, CYP2C19, CYP2C9, CYP2D6, CYP3A4, Luciferase, MLSMR, MLSCN, NIH Roadmap, qHTS, NCGC
With `O=C(C1CC(=O)N(C2CCCC2)C1)N1CCC2(CC1)OCCO2` (stereo not drawn) the “activity, negative = inhibition” value was 27.7% (inactive).
For `CN(C)CC/C=C1\c2ccccc2Sc2ccc(Cl)cc21`, the “activity, negative = inhibition” value was 7.34% [at 11.4 µM] (inactive).
For `CCCc1cc2c(n1CCO)C(C)C1CN(C(=O)c3ccccc3)C(C)(C(=O)OC)C21` (stereo not drawn), the AC50 was 12.6 µM (active).
For `COc1cc(-c2ccc(=O)[nH]n2)ccc1OC(F)F`, the activity, negative = inhibition was -1.03% [at 25.6 µM] (inactive).
In the case of `CN(CCc1ccc(Cl)c(Cl)c1)[C@H]1CCCC[C@H]1N1CCCC1`, the “activity, negative = inhibition” value is reported as -18.7% (inactive).
With `O=C(Nc1ccccc1)N1CCC2(CC1)CCN(C(=O)Oc1ccccc1)CC2` the “activity, negative = inhibition” value was -2.26% (inactive).
With `C[C@H](CC(C#N)(c1ccccc1)c1ccccc1)N1CCCCC1` the “activity, negative = inhibition” value was 6.88% [at 11.4 µM] (inactive).
For `O=C(CN1CCCCC1)Nc1ccc(Br)cc1C(=O)c1ccccc1Cl`, the AC50 was 8.91 µM (active).
`O=C(CNS(=O)(=O)c1ccc(Br)s1)N1CCC2(CC1)OCCO2` was tested, and the AC50 was 11.2 µM (active).
In the case of `CN1CCc2cc3c(cc2[C@@H]1[C@@H]1OC(=O)c2c1ccc1c2OCO1)OCO3`, the “activity, negative = inhibition” value is reported as -27.9% [at 25.6 µM] (inactive).
With `c1ccc2c(N3CCNCC3)cccc2c1` the “activity, negative = inhibition” value was 20.9% (inactive).
In the case of `NCCP(=O)(O)O`, the activity, negative = inhibition is reported as 4.14% [at 11.4 µM] (inactive).
With `Cc1nnc2ccc(-c3cccc(C(F)(F)F)c3)nn12` the “activity, negative = inhibition” value was 2.62% (inactive).
`CCCN(CCC)C1Cc2cc(OC)c(OC)cc2C1` was tested, and the “activity, negative = inhibition” value was -17% (inactive).
In the case of `O=C(NC1CCCCC1)NC1CC2CCC(C1)N2Cc1nnnn1Cc1ccc2c(c1)OCO2` (stereo not drawn), the AC50 is reported as 14.1 µM (active).
For `COc1ccc(C(=O)OC2C[C@H]3CC[C@@H](C2)N3C)cc1OC` (stereo partly drawn), the “activity, negative = inhibition” value was 21.6% [at 25.6 µM] (inactive).
For `c1ccc(C[C@@H](c2ccccc2)N2CCCCC2)cc1`, the “activity, negative = inhibition” value was -0.583% (inactive).
With `COc1ccccc1CC1C(=O)C2CCN1CC2` (stereo not drawn) the “activity, negative = inhibition” value was -28.3% (inactive).
`Oc1ccc(CCNCc2cc3c(cc2Br)OCO3)cc1` was tested, and the activity, negative = inhibition was -10.6% [at 11.4 µM] (inactive).
For `OC(c1ccccc1)(c1ccccc1)C1CCCN1` (stereo not drawn), the “activity, negative = inhibition” value was -17.9% (inactive).
For `C[C@@H]1CC[C@@H]2N(C1)C[C@H]1[C@@](O)([C@H](O)C[C@]3(O)[C@H]4CC[C@H]5[C@]6(O)O[C@]4(C[C@]13O)[C@@]5(C)CC[C@@H]6O)[C@@]2(C)O`, the “activity, negative = inhibition” value was -2.76% [at 11.4 µM] (inactive).
In the case of `c1ccc2c(c1)Sc1ccccc1N2C[C@H]1CN2CCC1CC2`, the “activity, negative = inhibition” value is reported as 8.95% [at 11.4 µM] (inactive).
With `CC1=C(O)C(=O)[C@H]2O[C@@H]2C1=O` the “activity, negative = inhibition” value was -9.89% (inactive).
With `Clc1cccc(N2CCNCC2)c1` the “activity, negative = inhibition” value was 8.01% (inactive).
For `O=C(O)/C=C\c1ccc[c]([Sb](=[O])([OH])[OH])c1`, the activity, negative = inhibition was 12.8% [at 11.4 µM] (inactive).
In the case of `CC[C@]1(OC(=O)CN)C(=O)OCc2c1cc1n(c2=O)Cc2cc3ccccc3nc2-1`, the “activity, negative = inhibition” value is reported as 6.92% [at 11.4 µM] (inactive).
For `C[N+](C)(C)[C@H](Cc1c[nH]c(=S)[nH]1)C(=O)O`, the activity, negative = inhibition was 11.9% [at 11.4 µM] (inactive).
For `c1ccc(CN2CCN(Cc3ccc4c(c3)OCCO4)CC2)cc1`, the “activity, negative = inhibition” value was -11.9% (inactive).
`CN(N=O)C(=O)N[C@H]1C(O)OC(CO)[C@@H](O)[C@H]1O` (stereo partly drawn) was tested, and the “activity, negative = inhibition” value was -23.2% (inactive).
For `O=C1C=CC(=O)c2c1ccc1c2ccc2ccccc21`, the AC50 was 1.26 µM (active).
With `CN1C(=O)C(=Cc2ccc(N3CCCCCC3)o2)C(=O)N(C)C1=S` the AC50 was 7.94 µM (active).
For `C[C@H]1CN(C2CCC(C#N)(c3ccc(F)cc3)CC2)CC[C@@]1(C(=O)O)c1ccccc1` (stereo partly drawn), the “activity, negative = inhibition” value was 7.15% [at 25.6 µM] (inactive).
For `O=C(Cn1ncc2ccsc2c1=O)N1CCC2(CC1)OCCO2`, the “activity, negative = inhibition” value was -7.07% (inactive).
For `O=C(Oc1ccccc1)N1CCC2(CCN(Cc3ccncc3)CC2)CC1`, the AC50 was 3.98 µM (active).
With `Cc1ccc(S(=O)(=O)NCC2CCC(C(=O)N3CCC4(CC3)OCCO4)CC2)cc1` (stereo not drawn) the “activity, negative = inhibition” value was 12.2% (inactive).
For `C[C@@]12CC[C@H]3[C@@H](CC[C@@H]4C[C@H]5S[C@H]5C[C@]43C)[C@H]1CC[C@H]2O`, the AC50 was 0.00501 µM (active).
`CC[C@H]1C(=O)OC[C@H]1Cc1cncn1C` was tested, and the activity, negative = inhibition was -29.2% [at 11.4 µM] (inactive).
`CCCCN(CCCC)CCC(O)c1cc2c(Cl)cc(Cl)cc2c2cc(C(F)(F)F)ccc12` (stereo not drawn) was tested, and the activity, negative = inhibition was “inactive”.
`COc1cc2c(cc1O)C[C@H]1c3c(cc(O)c(OC)c3-2)CCN1C` was tested, and the activity, negative = inhibition was -0.572% [at 25.6 µM] (inactive).
With `COCCCn1c(N)c(C(=O)Nc2sc3c(c2C(=O)OC)CCCC3)c2nc3ccccc3nc21` the AC50 was 2.24 µM (active).
For `CC(C)CN1CC2(CCN(C(=O)Oc3ccccc3)CC2)C1`, the activity, negative = inhibition was “inactive”.
In the case of `CNCCc1cnc[nH]1`, the “activity, negative = inhibition” value is reported as 4.83% (inactive).
In the case of `CC(=O)Nc1ccccc1C(=O)OCc1ccc(C(=O)c2ccccc2)cc1`, the AC50 is reported as 3.55 µM (active).
In the case of `C=CCN1CC[C@]23c4c5ccc(O)c4O[C@@H]2/C(=N/NC(=O)c2ccccc2)CC[C@@]3(O)[C@H]1C5`, the activity, negative = inhibition is reported as “inactive”.
`CN[C@H](Cc1ccccc1)c1cccc(OC)c1O` was tested, and the activity, negative = inhibition was 9.59% [at 11.4 µM] (inactive).
With `CC1=NN(c2ccc(S(=O)(=O)O)cc2C)C(=[OH+])[C@H]1N=Nc1cc(S(=O)(=O)O)ccc1C(=O)O.O.[Cr]` the activity, negative = inhibition was -5.47% [at 11.4 µM] (inactive).
In the case of `C[C@H](c1ccccc1)N1CCN([C@@H](C)c2ccccc2)CC1`, the activity, negative = inhibition is reported as 5.45% [at 11.4 µM] (inactive).
With `c1ccc2c(c1)OC[C@@H](C1=NCCN1)O2` the AC50 was “inactive and 31.6 µM (active)”.
